Assay outcomes as filed in PubChem.
Rows were chosen to be rich in hits. Some 3.1% of all compounds tested hit in one or more screens of this group.
MITF act – MITF TRPM1 promoter activation in melanoma cells; SK-MEL-5 TRPM1-promoter luciferase, 24 h; % of positive control, neutral wells = 0; activation, % at 12.5 µM; 300,000 compounds, 0.75% hits;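 active means mean activation of at least 80% with every replicate also reaching 80%; inconclusive means mean reaches 80% but some replicate falls short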;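 further: 0% = neutral control wells and 100% = parthenolide positive control wells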
esBAF inh – blocks esBAF chromatin remodeling in mouse ES cells. Bmi1-luciferase knock-in reporter, 24 h; 100% = twice the neutral-well signal. reporter increase, % at 12.5 µM. 350,000 compounds, 2% hits. AID 602393; in the data active means activation above about 40%; inconclusive means no clear call, values can overlap the other calls;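 further: 0% = median of the plate's neutral control wells and 100% = double that signal; a rise in the Bmi1 reporter signal indicates esBAF inhibition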
Wnt bcat act – Wnt/beta-catenin pathway activation; Wnt/beta-catenin reporter cell assay, activator, plate reader; activation, % at 9.35 µM; 300,000 compounds, 1.2% hits; in the data active means activation above about 30%, passing the limit was not always enough; inconclusive means no clear call, values can overlap the other calls;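 further: 0% = neutral control wells and 100% = positive control wells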
Statin myotox sup – suppressors of simvastatin-induced myotoxicity in C2C12 myotubes. rescue of ATP level, % at 7.49 µM. 330,000 compounds, 0.78% hits. AID 602340. ATP luminescence, 48 h; scaled: DMSO 0, geranylgeraniol control 100;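 active means mean ATP rescue above about 67%, or every replicate alone reaching that limit, limit read from the data, passing the limit was not always enough; inconclusive means no clear call, values can overlap the other calls; inactive means mean under the limit and some replicate under it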;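 further: myotubes were challenged with 10 µM simvastatin during compound exposure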
Rtt109 HAT inh – C. albicans Rtt109 histone acetyltransferase inhibition. AID 540336. Q5AAJ8. purified Rtt109/Vps75, ThioGlo CoA-SH fluorescence, 4 h. 330,000 compounds, 0.16% hits. inhibition, % at 34.9 µM;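 active means inhibition of at least 50% in every replicate; inconclusive means best replicate reaches 50% inhibition but some replicates fall short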
Target sequence (Q5AAJ8 whole entry, looked up): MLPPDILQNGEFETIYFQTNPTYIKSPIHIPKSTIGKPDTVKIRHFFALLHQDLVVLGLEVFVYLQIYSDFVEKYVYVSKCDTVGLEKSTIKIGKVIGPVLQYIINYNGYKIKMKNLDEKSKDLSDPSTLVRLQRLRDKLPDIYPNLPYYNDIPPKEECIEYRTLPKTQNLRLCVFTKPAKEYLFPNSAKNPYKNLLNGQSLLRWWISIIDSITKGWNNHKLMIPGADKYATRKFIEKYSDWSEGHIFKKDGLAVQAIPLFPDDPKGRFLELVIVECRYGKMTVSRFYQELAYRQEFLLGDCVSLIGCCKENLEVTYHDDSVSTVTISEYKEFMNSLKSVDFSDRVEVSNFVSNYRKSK
An asterisk follows results filed as active; i = inactive; ? = inconclusive; . = no result given; + = active, no number; ! = not active in a repeat.

SMILES | MITF act | esBAF inh | Wnt bcat act | Statin myotox sup | Rtt109 HAT inh
[O-][n+]1c(/C=C/c2ccccc2)ccc2ccccc21 | 21 | 1 | 37* | 17 | -1
C[C@H]1CN([C@@H](C)CO)C(=O)c2cc(Br)cnc2O[C@@H]1CN(C)C(=O)Nc1ccc(F)cc1 | . | 3 | . | -8 | .
CC(C)NC(=O)N(C)C[C@H]1OCc2ccccc2-c2c(n(C)c3ccccc23)C(=O)N([C@@H](C)CO)C[C@@H]1C | . | 0 | . | . | .
COc1cc(/C=N/n2cnnc2)ccc1OCc1ccc(C)cc1 | 71 | 57* | . | -8 | -13
O=C(C[C@H]1CC[C@H]2[C@@H](COC[C@H](O)CN2Cc2cc(F)cc(F)c2)O1)NC1CCCC1 | . | -2 | . | 6 | .
Cc1ccc(S(=O)(=O)N2CCOCC2)cc1C(=O)OCC(=O)c1c(N)n(C)c(=O)n(C)c1=O | 10 | -4 | -2 | -9 | -14
CCOC(=O)c1c(C)oc2c1cc(O)c1ccccc12 | 47 | . | . | . | 13
O=C(CSc1ccc(F)cc1)Nc1ccc(C2SCCS2)cc1 | . | 45* | 9 | -6 | 6
CC(=O)c1sc(Nc2ccc3c(c2)OCO3)nc1C | . | 47* | ? | -4 | .
CCCn1nnc(NC(=O)c2cc3ccccc3o2)n1 | 71 | 50* | 12 | -6 | 7
Cc1ccc(-c2csc(N/N=C/c3ccco3)n2)cc1 | 75 | ? | 16 | 6 | -4
COCCCNC(=O)C1CCN(C(=O)c2oc3cc4sc(N(C)C)nc4cc3c2C)CC1 | ? | 49* | 15 | 7 | 2
C[C@@H](NC(=O)C[C@H]1C=C[C@@H](NC(=O)CN2CCOCC2)[C@H](CO)O1)c1ccccc1 | . | -1 | . | 1 | .
Nc1cc(N)nc(SCCOc2ccccc2)n1 | 56 | 38 | . | 31 | 0
Cc1ccc(NC(=O)Nc2ccc(Cl)c(Cl)c2)nc1 | . | 60* | 19 | 1 | -4
O=C(C[C@H]1C[C@H]2c3cc(NS(=O)(=O)c4ccc(F)cc4)ccc3O[C@H]2[C@@H](CO)O1)N1CCOCC1 | . | 4 | . | -3 | .
COc1ccc(C(=O)COc2ccc(F)cc2)c(O)c1 | 74 | 68* | 0 | -22 | 2
COc1ccccc1S(=O)(=O)N1CC[C@@H]2[C@H](CO)N(C)c3ccc(C#Cc4cccc(F)c4)cc3[C@@H]21 | . | 3 | . | -5 | .
Cc1ccccc1S(=O)(=O)N1C[C@H](O)COC[C@@H]2O[C@@H](CC(=O)NCc3ccccc3Cl)CC[C@H]21 | . | -2 | . | 10 | .
C[C@@H]1CN([C@@H](C)CO)C(=O)c2cc(NS(=O)(=O)c3ccc(Cl)cc3)ccc2O[C@@H]1CN(C)Cc1ccc(C(F)(F)F)cc1 | . | 1 | . | . | .
Cc1ccc(C(=O)N/N=C/c2ccoc2)cc1C | 18 | 50* | -1 | -6 | 12
CO[C@H]1CN(C)C(=O)c2ccc(NC(=O)Nc3ccc(Cl)cc3)cc2OC[C@H](C)NC[C@H]1C | . | 5 | . | 3 | .
CC(=O)N1[C@@H]2Cn3c(ccc(-c4ccc(F)cc4)c3=O)[C@H]1[C@@H](C(=O)N(C)C)[C@@H]2CO | . | 0 | . | 6 | .
COc1ccc2nc(-c3ccccc3)nc(SC)c2c1 | 27 | 47* | 12 | -14 | -6
Cn1c(C(=O)NC2CCCCC2)cc2sccc21 | 72 | 43* | . | 0 | -8
SMILES | MITF act | esBAF inh | Wnt bcat act | Statin myotox sup | Rtt109 HAT inh
Cc1ccc(S(=O)(=O)Nc2ccc3c(c2)CC(=O)N([C@@H](C)CO)C[C@@H](C)[C@H](CN(C)Cc2ccc(Oc4ccccc4)cc2)O3)cc1 | . | 3 | . | 83* | .
COc1ccc(/C(N)=N/OC(=O)COc2ccccc2Cl)cc1 | 60 | 49* | 0 | -1 | 1
Cc1nn(-c2ccccc2)c(C)c1/C=N/Nc1nc2ccccc2[nH]1 | 25 | -25 | 173* | -18 | 4
CSc1ccccc1OCc1cc(C(=O)N(C)Cc2nonc2C)no1 | 150* | 65* | 21 | -4 | 5
CCN(CC)C(=O)c1ccc2nc([C@H]3C[C@H](O)[C@@H](CO)O3)[nH]c2c1 | . | 6 | 0 | 3 | .
O=C(Cn1nnc2ccccc21)c1ccc(Cl)cc1 | 74 | 15 | 45* | 3 | 41
CN(C)CCCNC(=O)C[C@H]1CC[C@H]2[C@H](COc3ccc(NC(=O)c4ccc5c(c4)OCO5)cc3C(=O)N2C)O1 | . | 4 | . | 13 | .
Cc1nn(-c2ccccc2)c(C)c1-c1cc(C(=O)N/N=C/c2cccnc2)[nH]n1 | . | . | 6 | . | .
CO[C@H]1CC[C@H]2CCN(C)C(=O)[C@H](C)[C@H](OC)CN(C)C(=O)c3cccc(C#N)c3OC[C@@H]1O2 | . | 2 | . | -4 | .
CC(C)OC(=O)c1ccc2nc3ccccc3nc2c1 | 6 | -4 | 43* | -4 | -12
Cc1ccc(C(=O)/C=C/c2ccc(-c3ccccc3[N+](=O)[O-])o2)cc1 | -9 | . | -3 | . | 38
CN(C)Cc1cn(CC[C@@H]2CC[C@@H](NC(=O)Nc3ccc4c(c3)OCO4)[C@H](CO)O2)nn1 | . | 4 | . | -6 | .
CCCC(=O)Nc1ccc(C(=O)COC(=O)C2CC2C)cc1 (stereo not given) | 79 | 39 | 45* | -5 | 10
COc1ccccc1N1CCN(/N=C/C(Cl)=C/c2ccccc2)CC1 | . | . | 45* | . | 3
O=C(c1cccnc1)N1C[C@@H]2[C@H](c3ccccc31)[C@H](CO)N2C(=O)C1CCOCC1 | . | 0 | . | 4 | .
COc1ccccc1CN1C[C@H](C)[C@H](OC)CN(C)C(=O)c2ccc(NC(C)=O)cc2OC[C@H]1C | . | -3 | . | 0 | .
O=C(NCCc1ccccc1)c1ccc(NC(=O)C2CC2)cc1 | 59 | 45* | 10 | -10 | 4
CO[C@@H]1CN(C)C(=O)c2ccc(NS(=O)(=O)c3ccc(F)cc3)cc2OC[C@@H](C)NC[C@@H]1C | . | -3 | . | 4 | .
CC(=O)Nc1ccc(C(=O)COC(=O)c2cccs2)c(F)c1 | 127* | 68* | 57* | 5 | -1
CN(CC(=O)Nc1ccc(F)cc1)C(=O)COC(=O)c1cccc(N(C)C)c1 | . | 48* | 41* | 1 | -2
Cc1ccc(S(=O)(=O)Nc2ccc3c(c2)CC(=O)N([C@H](C)CO)C[C@H](C)[C@@H](CN(C)Cc2ccc4c(c2)OCO4)O3)cc1 | . | 12 | . | 76* | .
N/C(=N\N=C\c1ccc(O)cc1)c1nonc1N | 65 | . | 49* | . | 5
Cc1onc(-c2ccncc2)c1C(=O)O | -1 | -4 | . | 106* | 3
C[C@H](CO)N1C[C@H](C)[C@H](CN(C)S(=O)(=O)c2ccc(F)cc2)Oc2ncc(C#CC(C)(C)O)cc2C1=O | . | -4 | . | 21 | .
C[C@@H]1CN([C@@H](C)CO)C(=O)Cc2cc(NS(=O)(=O)c3ccc(Cl)cc3)ccc2O[C@H]1CN(C)Cc1ccc(-c2ccccc2)cc1 | . | 0 | . | 69* | .
Cc1ccc(S(=O)(=O)N2Cc3ccccc3CC2C(=O)NC(C)(C)C)cc1 (stereo not given) | 7 | 0 | -1 | -7 | 10
CCn1ncc(N(C)N)c(Cl)c1=O | 4 | 4 | -2 | 89* | -3
CCCNC(=O)C[C@@H]1C[C@H]2c3cc(NC(=O)Nc4ccccc4F)ccc3O[C@H]2[C@@H](CO)O1 | . | 0 | . | 3 | .
O=C1c2ccccc2S(=O)(=O)N1CC1CC(c2ccccc2Cl)=NO1 (stereo not given) | 94* | 14 | 93* | -5 | -5
O=C(Cc1cccc2ccccc12)NNC(=O)c1cccs1 | . | 9 | . | . | 33
